Compound activity: PubChem, National Center for Advancing Translational Sciences (NCATS)
TSHR antag – blocks TSH signaling through the human TSH receptor. P16473. activity change, negative = inhibition, % at 11.5 µM. AID 504810. TSHR-expressing cells, TSH-stimulated cAMP HTRF, 2 h; stronger effect = lower value. actives 0.2% (n = 330,000);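 active means activity change below a set negative limit, meaning inhibition stronger than a set level, cut at about -70% in these data; inconclusive means activity change between two set negative limits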; further: on the % scale 0 is the no-effect control and ±100 the full control effect
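Cell-based HTRF cAMP assay; TSHR cells + compound, TSH EC80 (4nM final), 2 h, 37 deg C. Lysis with anti-cAMP cryptate and cAMP-d2, 30 min RT, read 665/620 nm.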
TRb-SRC2 inh – inhibitors of human thyroid hormone receptor beta-SRC2 interaction; TRbeta-SRC2 peptide binding, fluorescence polarization; receptor liganded with 1 µM T3; actives 0.065% (n = 280,000); Potency, µM (highest dose often 106 µM), for inactives: at the top dose activity change, negative = inhibition, hits mostly inhibitors; AID 1469; P10828;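 further: potency means the concentration at half of the fitted maximal effect; plate controls were bound peptide for no effect and peptide without receptor for full effect; nearly all actives have a fitted effect of over 50% in size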
Target sequence (P10828 whole entry, looked up): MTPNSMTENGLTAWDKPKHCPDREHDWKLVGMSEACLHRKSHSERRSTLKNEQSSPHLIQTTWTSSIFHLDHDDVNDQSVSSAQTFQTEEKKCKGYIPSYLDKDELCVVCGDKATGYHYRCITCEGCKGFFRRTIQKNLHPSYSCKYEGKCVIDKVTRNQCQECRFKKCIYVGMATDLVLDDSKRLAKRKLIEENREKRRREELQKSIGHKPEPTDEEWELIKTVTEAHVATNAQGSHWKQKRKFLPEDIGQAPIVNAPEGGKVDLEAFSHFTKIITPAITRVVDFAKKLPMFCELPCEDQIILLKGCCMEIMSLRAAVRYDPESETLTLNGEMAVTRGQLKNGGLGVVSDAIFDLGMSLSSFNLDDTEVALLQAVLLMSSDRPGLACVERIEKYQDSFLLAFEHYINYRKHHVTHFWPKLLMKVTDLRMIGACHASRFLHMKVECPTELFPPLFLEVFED
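Each compound concentration gave % activity, normalized to unbound and bound Texas Red SRC2 controls, from polarization read after 5 hr ambient incubation with T3-loaded human TRb LBD.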
TR SRC2 fluor cs – Texas Red fluorescence interference in TRb-SRC2 counter-screen; TRb/SRC2 Texas Red total fluorescence interference; Potency, µM (highest dose often 106 µM), for inactives: top-dose fluorescence change, negative = quenching; actives 0.29% (n = 280,000); AID 1479; active means well fitted curve in either direction with a large enough effect; inconclusive means small, poorly fitted or top-dose-only effect; further: potency means the concentration at half of the fitted maximal effect; on the % scale 0 is the no-effect control and ±100 the full control effect
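Flags fluorescent or light-absorbing compounds by total fluorescence, S + 2P, at 555 nm excitation and 632 nm emission. Mixture: 20 nM Texas Red SRC2 peptide, 0.6 uM human TRb LBD, 1 uM T3, 5% DMSO; compound exposure 5 h at ambient temperature.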
FBPA coupling cs – counter-screen for Giardia aldolase inhibitors: coupling enzyme system. actives 0.67% (n = 290,000). coupling enzyme system counterscreen, AmpLite Red fluorescence. activity change, negative = inhibition, % at 58.2 µM, hits read low; in the data active means activity change below about -30%; further: on the % scale 0 is the no-effect control and ±100 the full control effect
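Activity here indicates interference with the coupling reaction, not aldolase inhibition. Compounds at 57.5 uM final met coupling enzymes for 10 min at RT; substrate and AmpLite Red detection followed, with a 525/598 nm fluorescence read after 20 min.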
NPSR antagonist – blocks cAMP signaling of the human neuropeptide S receptor. actives 1% (n = 220,000). Potency, µM (series often up to 38.3 µM), inactives show at the highest dose activity change, negative = inhibition, most hits filed as inhibitors. CHO-NPSR cells, cAMP TR-FRET, antagonist mode. AID 1461. Q6W5P4; further: potency means the concentration at half of the fitted maximal effect; on the % scale 0 is the no-effect control and ±100 the full control effect; nearly all actives have a fitted effect of over 50% in size
TCR activator – activates T cell receptor signaling | primary human leukocytes, anti-CD3, IL-2 HTRF, 48 h | 330,000 tested, under 10 active | Potency, µM (highest dose often 9.22 µM), inactives show at the top dose activation of IL-2 secretion, most hits filed as activators; further: % of control where 0% means no effect
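Compounds are tested in HTS on primary human leukocytes co-incubated with a-CD3 beads for 48 hr. IL-2 output is measured by time-resolved FRET.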
Active calls of the source: *; ? = inconclusive; . = no result shown; ! = not confirmed by another sample; [ ] = another dose, or the depositor's remark. Only some compounds are listed: those with a hit (about 1% of all), similar ones and a draw of the others. Unless noted, the call rests on the fitted dose curve; in most records, active means well fitted curve in the direction sought with a large enough effect; inconclusive means small, poorly fitted or top-dose-only effect, or another doubt; inactive means no such curve, though single readings can be large; an effect the other way counts as inactive or inconclusive.

SMILES | TSHR antag | TRb-SRC2 inh | TR SRC2 fluor cs | FBPA coupling cs | NPSR antagonist | TCR activator
O=Cc1ccccc1Cl | . | 1% | -2% | . | . | .
C=CCN1C=CC(=C/C=C(/C#N)C(=O)OCC)C=C1 | -47 | -23% | ? | -5 | 10µM* | 21%[46.1 µM]
COc1ccc(OC)c2[nH]c(=O)c(CCNC(=O)c3ccc(S(=O)(=O)N4CCCCC4)cc3)cc12 | -6 | -8% | -8% | -10 | ? | 12%
Cc1ccc(-c2cc3ncc4c(n3n2)-c2cc(F)ccc2OC4)cc1 | . | -6% | 25µM*[quencher] | . | . | .
CN(C(=S)Nc1ccc(Oc2ccccc2)cc1)c1ccc(O)cc1 | 6 | 4% | -1% | -50* | -13% | 10%[46.1 µM]
O=C1OC(O)C(C(Cl)Cl)=C1Cl (configuration not stated) | . | 1% | -3% | . | . | .
CCOC(=O)c1ccc(NC(=O)CN2c3ccccc3S(=O)(=O)c3ccccc32)cc1 | . | -8% | -3% | . | . | .
CCOc1cc(CNc2ccc3cn[nH]c3c2)ccc1OC | 7 | 3% | -3% | -55* | 1%[46.1 µM] | -2%
CCOC(=O)c1cccc(Nc2cc(-c3ccccc3)ncn2)c1 | . | -18% | 0.32µM*[quencher] | . | . | .
COc1ccc(OC)c(-c2c3cc(O)c(=O)cc-3oc3cc(O)c(O)cc23)c1 | -9 | 25µM* | 45µM*[fluorescent] | -53* | -26% | 5%[46.1 µM]
CCc1ccc(S(=O)(=O)c2cn(C)c3cc(N4CCCCC4C)c(F)cc3c2=O)cc1 (configuration not stated) | . | -24% | 112µM*[quencher] | . | . | .
CCOC(=O)c1c(C)oc2c1c(CN1CCN(C(=O)OCC)CC1)c(O)c1ccccc12 | 1 | -6% | -2% | -23 | -5% | -6%[46.1 µM]
COc1cc(SSc2cc(OC)cc([N+](=O)[O-])c2N)c(N)c([N+](=O)[O-])c1 | -14 | 4% | -3% | -30* | 3.2µM* | 2%
CCOC(=O)c1cnc2ccc(OCC)cc2c1NCc1ccccc1 | -12 | -5% | 1% | -44* | -59% | 6%
Cc1cc(CN2CCN(CCC#N)CC2)c(O)c(C2(C)CCCCC2)c1 | -11 | 10% | 1% | -2 | 10µM* | -1%
COC(=O)C1C2C=CC3(CN(CC4CCCO4)C(=O)C13)O2 (configuration not stated) | 1 | 10% | 2% | -79* | -4%[46.1 µM] | -5%
CCC(C(=O)NC1CC1)n1nc(C)c2c(C)n(-c3ccc(C)cc3)nc2c1=O (configuration not stated) | -7 | . | . | 0 | . | -2%
COc1ccc(C)cc1NC(=O)N1CCC(CN2CCOCC2)CC1 | . | -6% | ? | . | . | .
COc1ccc(S(=O)(=O)Nc2ccccc2C(=O)Nc2nc(-c3ccc(F)cc3)cs2)cc1OC | -88* | 6%[53 µM] | -5%[53 µM] | 2 | -34% | -7%[46.1 µM]
Cc1cc(C(=O)N2CCN(c3cccc(C)c3C)CC2)c2c(C)nn(-c3ccccc3)c2n1 | . | 6% | 5% | . | . | .
O=C(Nc1ccc(OCc2cc(=O)n3c4c(sc3n2)CCCC4)cc1)c1ccccc1 | . | 1% | 0% | . | . | .
COC(=O)CCC(=O)OC1(C)C(=O)C=C2C=C(C3CC3)N(CC3CC3)C=C2C1=O (configuration not stated) | 7 | 4%[11.2 µM] | 1%[11.2 µM] | -44*! | 4% | 5%
CCN1C(=O)/C(=C/C=C2/Sc3ccc4ccccc4c3N2CCO)SC1=S | 3 | 19% | 22% | -2 | -4% | 0%[46.1 µM]
O=S(=O)(Nc1ccc(O)c2ccccc12)c1cccs1 | 10 | . | . | -35* | . | 3%
COc1cc2c3nnc(-c4ccccc4)c-3cn(Cc3ccccc3F)c2cc1OC | -18 | -3% | -1% | 1 | 10µM* | 2%
SMILES | TSHR antag | TRb-SRC2 inh | TR SRC2 fluor cs | FBPA coupling cs | NPSR antagonist | TCR activator
O=C(/C=C/c1ccc2c(c1)OCO2)Nc1nc(-c2ccccc2)cs1 | -79* | 9% | -1% | -7 | -10%[46.1 µM] | 3%
CCOc1ccc(-n2c(SCC(=O)Nc3cc(C)ccc3C)nc3c([nH]c4ccccc43)c2=O)cc1 | . | 0% | -1% | . | . | .
CCc1cccc(NC(=O)c2c(N3CCCC3=O)c3cc(C)ccc3n2C)c1 | . | 6% | -3% | . | . | .
O=C(/C=C\c1ccco1)Nc1nc(-c2ccc3ccccc3c2)cs1 | ? | -6% | -4% | -4 | 2%[46.1 µM] | 6%[46.1 µM]
COC(=O)CCC(=O)OC1(C)C(=O)C2=CN(CCCCO)C(c3ccc(OC)cc3)=CC2=C(Br)C1=O (configuration not stated) | 0 | 0%[11.2 µM] | -1%[11.2 µM] | -47*! | . | .
CCCCn1c(NS(=O)(=O)c2ccccc2)c(S(=O)(=O)c2ccc(C)cc2)c2nc3ccccc3nc21 | 16 | 1% | -3% | -32* | 11%[46.1 µM] | -19%[46.1 µM]
CCOc1cccc(C(=O)Nc2nc3c(s2)CC(C(C)(C)C)CC3)c1 (configuration not stated) | . | -2% | 0% | . | . | .
COc1ccc(N=Cc2c(O)cc(C)oc2=O)cc1 | 28 | -17% | 0% | 2 | 8% | -2%
O=C(NCCc1ccccc1)c1cccnc1N1CCCCCC1 | -80* | 7% | 0% | 4 | -6%[7.67 µM] | -2%
CCOC(=O)c1ccc(N2C(=O)c3n[nH]c(-c4ccco4)c3C2c2cccc(O)c2)cc1 (configuration not stated) | . | 7% | -1% | . | . | .
Cc1ccc2cccc(Oc3ncnc4scc(-c5ccccc5)c34)c2n1 | -84* | -2% | -2% | -8 | -14%[46.1 µM] | 1%[46.1 µM]
COc1ccc(CCNC(=O)c2ccc3nc(-c4ccco4)c(-c4ccco4)nc3c2)cc1OC | -15 | ? | 11µM*[quencher] | -33* | ? | -3%
CC(C)n1cc(/C=C/c2cc[n+](C)cc2)c2ccccc21 | -4 | . | . | -33* | . | 1%
CCc1ccc(C2c3c(-c4ccccc4O)n[nH]c3C(=O)N2Cc2cccnc2)cc1 (configuration not stated) | . | -7% | -2% | . | . | .
C1=C/CC/C=C/CC/C=C/CC/1 | . | -12%[201 µM] | -4%[201 µM] | . | . | .
